Drawing on PubChem BioAssay, this text covers outcome and activity change, negative = inhibition for 40 compounds.

Results with a measured potency or affinity are listed apart. Values without a mark were called inactive. The source made the active and inactive calls.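 Rule for the calls, unless noted: active = every replicate test run called active, with the signal dropping as expected and potency within twice the top valid dose; inconclusive = test runs disagree, or a flat partial drop or poor fit; inactive = every test run inactive, or effect opposite to expected.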

One test can be described thus: HepG2 cell cytotoxicity, dose response, cytotoxicity control, cherry-picks, set 2 (AID 687002;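 active = a dose-response fit showing signal loss, with half-maximal concentration no higher than twice the top tested dose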). The settings on record: HepG2 viability, ATP luminescence (CellTiter-Glo), 48 h; series mostly up to 26 µM. A general note: Cellular ATP, detected with luciferase, serves as a proxy for viable cell number.
`CC(C)CC1(C)N=C(c2ccccc2)C(=S)N1` (stereo not given): the call was inactive.
`COc1ccccc1/C=N/NC(=S)NCc1ccco1`: the compound was called inactive.
Turning to `C[C@H](CO)N1C[C@H](C)[C@@H](CN(C)Cc2ccc(Oc3ccccc3)cc2)Oc2ccc(NS(=O)(=O)c3cn(C)cn3)cc2CC1=O`, the outcome was inactive.
For the compound `O=C(NC(=S)Nc1ccccc1N1CCOCC1)c1ccc(Br)cc1`, the compound was called inactive.
Regarding `COc1cc(OC)c(N(C)C(=O)c2cn(C)c(=O)c3cc(OC)c(OC)cc23)cc1Cl`, the compound was called inactive.
Still for that read-out and setting: in the case of `Cc1ccccc1NC(=S)NC(=O)CCc1ccccc1` it was “inactive”; in that of `C[C@H](CO)N1C[C@H](C)[C@H](CN(C)C(=O)Nc2ccc3c(c2)OCO3)Oc2ncc(C#CC(C)(C)O)cc2C1=O`, “inactive”.
In the case of `CCc1ccc(C(=O)NC(=S)NCc2cccnc2)cc1`, the compound was classed as inactive.
Consider `COC(=O)C1=C(C)N(C)C(=S)NC1c1ccccc1` (stereo not given), for which the outcome was inactive.
On to `COC(=O)C1=C(C)N(Cc2ccc(Cl)cc2)C(=S)NC1c1cccc(F)c1` (stereo not given), for which the compound was called inactive.
Consider `S=C(NCc1ccccc1)NCC1COc2ccccc2O1` (stereo not given), for which the compound was called inactive.
On to `CO[C@@H]1CN(C)C(=O)c2ccc(NC(C)=O)cc2OC[C@@H](C)N(C(=O)Cc2cccnc2)C[C@H]1C`, for which the compound was called inactive.
On the same count and under the same terms, next, `COC(=O)C1=C(C)N(CC(C)C)C(=S)NC1c1ccc(F)cc1` (stereo not given): “inactive”.
As for `O=C(NC(=S)Nc1ccccc1N1CCOCC1)c1cccc([N+](=O)[O-])c1`, the compound was classed as inactive.
Take `Cc1c(Cl)cccc1NC(=S)NCCc1ccc(Cl)cc1`: the call was inactive.

The nature of the next test: HeLa cell cytotoxicity, dose response, cytotoxicity control, ATP luminescence, cherry-pick samples (AID 687004;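 active = a fitted half-maximal concentration no higher than twice the top valid tested dose, with signal falling as cells die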;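 note: 0% = neutral control median and -100% = staurosporine 10 µM control median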). The settings on record: HeLa viability, ATP luminescence (CellTiter-Glo), 48 h; series mostly up to 26 µM.
In the case of `CC(C)CC1(C)N=C(c2ccccc2)C(=S)N1` (stereo not given), the call was inactive.
Same read-out and setting: next, `COc1ccccc1/C=N/NC(=S)NCc1ccco1`: “inactive”.
Consider `C[C@H](CO)N1C[C@H](C)[C@@H](CN(C)Cc2ccc(Oc3ccccc3)cc2)Oc2ccc(NS(=O)(=O)c3cn(C)cn3)cc2CC1=O`, for which the compound was classed as inactive.
With `O=C(NC(=S)Nc1ccccc1N1CCOCC1)c1ccc(Br)cc1`, the call was inactive.
On the same count and under the same terms, in the case of `COc1cc(OC)c(N(C)C(=O)c2cn(C)c(=O)c3cc(OC)c(OC)cc23)cc1Cl` it was “inactive”; in that of `Cc1ccccc1NC(=S)NC(=O)CCc1ccccc1`, “inactive”.
Take `C[C@H](CO)N1C[C@H](C)[C@H](CN(C)C(=O)Nc2ccc3c(c2)OCO3)Oc2ncc(C#CC(C)(C)O)cc2C1=O`: the call was inactive.
Same read-out and setting: next, `CCc1ccc(C(=O)NC(=S)NCc2cccnc2)cc1`: “inactive”; `COC(=O)C1=C(C)N(C)C(=S)NC1c1ccccc1` (stereo not given): “inactive”; `COC(=O)C1=C(C)N(Cc2ccc(Cl)cc2)C(=S)NC1c1cccc(F)c1` (stereo not given): “inactive”.
`S=C(NCc1ccccc1)NCC1COc2ccccc2O1` (stereo not given): the compound was called inactive.
As to `CO[C@@H]1CN(C)C(=O)c2ccc(NC(C)=O)cc2OC[C@@H](C)N(C(=O)Cc2cccnc2)C[C@H]1C`, the result was inactive.
Consider `COC(=O)C1=C(C)N(CC(C)C)C(=S)NC1c1ccc(F)cc1` (stereo not given), for which the compound was classed as inactive.
As to `O=C(NC(=S)Nc1ccccc1N1CCOCC1)c1cccc([N+](=O)[O-])c1`, the result was inactive.
Same read-out and setting: next, `Cc1c(Cl)cccc1NC(=S)NCCc1ccc(Cl)cc1`: “inactive”.

A further test can be described thus: inhibitors of PAX8-driven TPO luciferase reporter, dose response, RMG-I cells, cherry-pick (AID 687027). The settings on record: RMG-I TPO-Luc reporter, SteadyGlo luminescence, 24 h; series mostly up to 35 µM. (A reporter such as luciferase makes a cellular process visible.)
For the compound `O=C(c1cccs1)N1C[C@H](O)[C@@H](n2cc(C3CC3)nn2)C[C@@H]1c1ccccc1`, the outcome was inactive.
Consider `Cc1csc(NC(=O)C(C)Oc2ccc(Br)cc2)n1` (stereo not given), for which the result was inactive.
On to `CCOc1ccc2c(CC)cc(=O)oc2c1OCC`, for which the compound was called inactive.
Turning to `COCCNC(=O)C/C(C)=N/NC(=O)C(=O)NC1CCCCC1`, the outcome was inactive.
Consider `Cc1ccc(NC(=O)NC(=O)COc2ccc(Cl)cc2Cl)c(C)c1`, for which the result was inactive.
On the same count and under the same terms, next, `COc1ccc(C2Nc3ccccc3C(=O)N2c2ccc(F)cc2)cc1CSc1ccccn1` (stereo not given): “inactive”; `Cc1ccccc1Cn1cnc2ccccc2c1=O`: “inactive”; `Cc1ccc(NC(=O)C2CC(=O)N/C(=N/N=C/c3ccco3)S2)cc1C` (stereo not given): “inactive”.
For `O=C(CCCC(=O)OCC(Cl)=C(Cl)Cl)Nc1ccc(F)cc1`, the compound was called inactive.
For the compound `COC(=O)CN1C(=S)N(C)C(=O)C1CC(=O)Nc1ccccc1` (stereo not given), the call was inactive.
Consider `O=C(CSc1ncccc1-c1nc2ccccc2[nH]1)N1CCc2ccccc21`, for which the compound was classed as inactive.
On to `COc1ccc(CN2C(=O)C(CC(=O)NCCCCc3ccccc3)CC(C(=O)N3CCOCC3)=C2C)cc1` (stereo not given), for which the compound was called inactive.
Take `Cn1c(SCC(=O)c2ccccc2)nnc1-c1ccccn1`: the result was inactive.
The same measure, in the same setting: in the case of `Cn1cc(/C=C(\C(=O)O)C(C(=O)O)=C2CCCCC2)c2ccccc21` it was “inactive”; in that of `CCCCNC(=O)/C(=C/c1ccccc1)NC(C)=O`, “inactive”.
As to `O=[N+]([O-])c1cccnc1S(=O)(=O)c1ccccc1`, the activity change, negative = inhibition was -21.1% [at 8 µM].
Take `CCOc1ccc2ccccc2c1/C=N\NC(=O)OC`: the result was inactive.
Still for that read-out and setting: in the case of `O=C(NC1CCCCC1)C(c1ccc(F)cc1)N(Cc1ccco1)C(=O)CN1C(=O)c2ccccc2S1(=O)=O` (stereo not given) it was “inactive”; in that of `O=C(O)CCCNC(=O)C(c1ccccc1)c1ccccc1`, “inactive”.
Take `CC1CCCC(NC(=O)COC(=O)c2ccccc2Sc2ccccc2C#N)C1C` (stereo not given): the call was inactive.
Turning to `CN(CC(=O)Nc1cccc(F)c1)C(=O)CCCc1cccs1`, the compound was classed as inactive.
Same read-out and setting: in the case of `CCCCCCCCC(=O)NCCOc1ccccc1` it was “inactive”; in that of `O=C(c1ccc2c(c1)OCO2)N1CCN(c2ccc(C(F)(F)F)cn2)CC1`, “inactive”; in that of `Cc1ccc(NC(=S)N(CCCN2CCOCC2)Cc2ccccn2)cc1`, “inactive”.
Same read-out and setting: in the case of `N/C(=N\OS(=O)(=O)c1cccc([N+](=O)[O-])c1)c1ccncc1` it was “inactive”.
